Only some compounds are listed: those with a hit (about 4.7% of all), similar ones and a draw of the others.
tim10-1 inh: growth inhibitors of tim10-1 mutant yeast. S. cerevisiae tim10-1 ts strain growth, BacTiter-Glo, 24 h. 330,000 tested, 2.2% active. inhibition, % at 20 µM;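 active means inhibition of at least 40%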;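 further: mutant grown at 25 °C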
PfHsp90 set2: growth inhibition of yeast expressing Plasmodium Hsp90; S. cerevisiae expressing PfHsp90, BacTiter-Glo ATP, 48 h; yeast lacking PDR1 and PDR3 efflux regulators; inhibition, % at 9.4 µM; 310,000 tested, 0.32% active; AID 504621;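 active means every replicate shows inhibition above about 80%, whatever the replicate mean, limit read from the data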
tim23-1 inh: inhibits growth of tim23-1 mutant yeast | 330,000 tested, 1.3% active | inhibition, % at 20 µM | S. cerevisiae tim23-1 growth, BacTiter-Glo luminescence, 24 h | AID 463212;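 active means growth inhibition of the mutant yeast at or above 50%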;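 further: temperature-sensitive mutant grown at 25 °C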
SKKanGAS inh: blocks kanamycin growth of S. pyogenes SKKanGAS strain. BacTiter-Glo, 6 h. inhibition, % at 7.5 µM. 300,000 tested, 1.3% active. AID 1662;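 active means mean replicate score, as percent of positive control median, at least 50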;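 further: strain carries kanamycin resistance gene driven by streptokinase promoter and grows in 40 µg/ml kanamycin; loss of luminescence reflects streptokinase promoter inhibition or plain growth inhibition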
ATG4B inh: blocks human ATG4B protease cleavage of LC3 substrate; inhibition, % at 8.33 µM; Q9Y4P1; AID 504462; ATG4B cleavage of LC3-PLA2, NBD-HPC fluorescence, 1 h; 340,000 tested, 0.51% active; in the data active means inhibition above about 40%
Target sequence (Q9Y4P1 whole entry, looked up): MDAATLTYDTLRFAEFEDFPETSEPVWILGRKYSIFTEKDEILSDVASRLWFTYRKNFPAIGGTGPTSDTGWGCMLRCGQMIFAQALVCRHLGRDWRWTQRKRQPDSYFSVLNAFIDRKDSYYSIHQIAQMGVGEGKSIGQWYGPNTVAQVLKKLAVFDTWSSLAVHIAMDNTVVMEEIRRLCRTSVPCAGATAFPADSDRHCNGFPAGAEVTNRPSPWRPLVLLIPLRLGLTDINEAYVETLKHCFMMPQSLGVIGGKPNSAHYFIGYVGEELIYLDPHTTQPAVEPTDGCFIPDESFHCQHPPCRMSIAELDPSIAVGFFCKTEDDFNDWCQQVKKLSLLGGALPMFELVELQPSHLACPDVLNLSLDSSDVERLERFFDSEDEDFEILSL
TIM10 inh: inhibits growth of TIM10 yeast strain. inhibition, % at 10 µM. S. cerevisiae TIM10 strain growth, BacTiter-Glo luminescence, 24 h. 330,000 tested, 1.4% active. AID 463195;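 active means inhibition of 40% or more at the single tested concentration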;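 further: wild-type TIM10 isogenic control strain grown at permissive 25 °C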
TIM10 conf: confirmation of TIM10 yeast growth inhibitors | shares compounds with TIM10 inh | inhibition, % at 10 µM | 4,600 tested, 63% active | S. cerevisiae tim10 strain growth, BacTiter-Glo luminescence, 24 h;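 active means inhibition of yeast growth at or above a set limit in either of two replicates at 10 µM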; further: this counterscreen used the strain with wild-type TIM10
tim23-1 confirm: tim23-1 yeast growth inhibition, confirmed; shares compounds with tim23-1 inh; S. cerevisiae tim23-1 growth, BacTiter-Glo luminescence, 24 h; inhibition, % at 20 µM; 4,400 tested, 83% active; AID 463218;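 active means inhibition above about 39% in either of two replicate wells at 20 µM, limit read from the data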;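 further: temperature-sensitive tim23-1 mutant grown at 25 °C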
Each line names hits and unclear results; the compound was inactive in the other large screens (follow-up assays come after a bar, where shown).

CCn1c(C)c(C)c2cc(C(=O)Nc3cccc(Cl)c3)ccc21	tim23-1 inh 52, TIM10 inh 41 | TIM10 conf 51 | tim23-1 confirm 57
c1ccc(OCCOc2cccc3cccnc23)cc1	none
Cc1ccc(N2CCN(C(=O)c3cc(COc4c(C)cccc4C)on3)CC2)c(C)c1	none
CO/N=C/c1c(-c2ccc(Cl)cc2)nc2cc(C)ccn12	none
Fc1cccc(CNc2ncnc3cc(Cl)ccc23)c1F	tim23-1 inh 60.2 | tim23-1 confirm inactive
COc1cccc(/C=C2\SC(=O)NC2=O)c1OCc1ccc(C(=O)O)cc1	none
CC(C)NCC(O)Cn1c2c(c3ccccc31)CCc1c-2cnn1-c1ccccc1 (stereo unspecified)	none
Cc1ccn2cc(C(=O)Nc3ccc4c(c3)OCCO4)nc2c1	tim23-1 inh 50.3, TIM10 inh 43.8 | TIM10 conf inactive | tim23-1 confirm 49.5
COc1ccc(CN=C2NN=C(c3ccc(Cl)cc3)CS2)cc1	tim23-1 inh 65.3, TIM10 inh 45.6 | TIM10 conf 31.5 | tim23-1 confirm 67.7
C=CCNC(=S)N1CCc2c([nH]c3ccccc23)C1C (stereo unspecified)	none
N/C(Cc1ccc([N+](=O)[O-])cc1)=N\OC(=O)c1ccc(Br)cc1	tim23-1 inh 83, TIM10 inh 92 | TIM10 conf 94 | tim23-1 confirm inactive
CC(C)n1cnc2cc(NC(=O)c3ccco3)ccc21	none
COc1ccc(/C=C/C(=O)c2ccccn2)cc1	none
COc1cccc(/C=C/C(=O)OCC(=O)Nc2ccc(S(=O)(=O)N3CCCC3)cc2)c1	none
COc1ccc(CNC(=O)c2cccnc2SC)cc1OC	none
O=C1Nc2ccc(Br)cc2/C1=C/C(=O)c1ccc2c(c1)OCO2	PfHsp90 set2 106, tim23-1 inh 73, TIM10 inh 53 | TIM10 conf 64 | tim23-1 confirm inactive
COc1ccc(CN2CCN(CC=C(C)C)C(CCO)C2)cc1Cn1cncn1 (stereo unspecified)	none
Oc1ccc(-c2cc(-c3ccc(O)cc3)nc(-c3ccccc3)n2)cc1	tim23-1 inh 61.3, SKKanGAS inh 103.1, TIM10 inh 67.1 | TIM10 conf 62.7 | tim23-1 confirm 61.5
CNC(=S)N/N=C/c1cn(Cc2ccc(F)cc2)c2ccccc12	tim23-1 inh 51, TIM10 inh 40 | TIM10 conf 49 | tim23-1 confirm 39
Cc1cc2n(n1)C(c1ccc(N(C)C)cc1)Nc1ccccc1-2 (stereo unspecified)	tim23-1 inh 55.3, TIM10 inh 40.1 (no result: PfHsp90 set2) | TIM10 conf 34.4 | tim23-1 confirm 63.9
Cn1ccnc1SCC(=O)n1c2c(c3ccccc31)CCCC2	tim23-1 inh 50.8 | tim23-1 confirm 41.5
CC(NC(=O)c1ccc([N+](=O)[O-])o1)C12CC3CC(CC(C3)C1)C2 (stereo unspecified)	tim23-1 inh 61.4, SKKanGAS inh 56.6, TIM10 inh 44.9 | TIM10 conf 59.4 | tim23-1 confirm inactive
CC1(C)Cc2c(cnn2-c2ccc(F)cc2)C(NC(=O)c2ccco2)C1 (stereo unspecified)	none
Oc1ccc(Cl)cc1Cc1cc(Cl)ccc1O	PfHsp90 set2 106.7, tim23-1 inh 73.2, TIM10 inh 50.3 | TIM10 conf 63.0 | tim23-1 confirm inactive
O=C(Nc1ccc2c(c1)OCCO2)c1cccs1	tim23-1 inh 56, TIM10 inh 45 | TIM10 conf 50 | tim23-1 confirm 65
CC1(C)C(=O)OC(c2cccn2-c2ccc([N+](=O)[O-])cc2)C(C)(C)C1=O (stereo unspecified)	none
N#CC1(Cc2ccc([N+](=O)[O-])cc2)c2ccccc2C=CN1C(=O)c1ccccc1 (stereo unspecified)	none
O=C(N/N=C/c1ccc(-c2ccc([N+](=O)[O-])cc2)o1)c1cccnc1	none (no result: PfHsp90 set2)
COc1ccc(S(=O)(=O)N2CCOCC2)cc1NC(=O)c1cccc2c(=O)c(C)c(-c3ccccc3)oc12	none
CCCCN1/C(=C/c2cccc[n+]2C)Sc2cc(NC(C)=O)ccc21	none
COc1nc(SC)nc(Cl)c1Cc1ccc(OC(C)C)cc1	none
N/C(=N\OC(=O)c1ccc(Cl)c([N+](=O)[O-])c1)c1ccccc1	tim23-1 inh 81.4, TIM10 inh 71.9 | TIM10 conf 72.2 | tim23-1 confirm 78.3
CCOc1ccccc1/C=N/NC(=O)c1nnn(-c2nonc2N)c1CN1CCC(C)CC1	none
O=C(C1CC1)N(CCN(Cc1ccccc1)C(=O)C1CC1)Cc1ccccc1	none
Cc1cccc(Oc2nc(-c3ccccn3)nc3ccccc23)c1	tim23-1 inh 51.0, SKKanGAS inh 98.4 | tim23-1 confirm 45.9
Cc1ccc(N2CCN(CC(O)COc3cccc(C)c3)CC2)cc1 (stereo unspecified)	none
CCc1ccc(NC(=O)Nc2ccsc2C(=O)OC)cc1	tim23-1 inh 56.0 | tim23-1 confirm 57.1
Cc1nnc(SCC(=O)Nc2nsc(-c3ccc(C(C)(C)C)cc3)n2)s1	tim23-1 inh 51 (no result: PfHsp90 set2) | tim23-1 confirm 41
COc1cccc(/C(C)=N/NS(=O)(=O)c2ccc(Cl)cc2)c1	none
O=c1c(-c2ccc3c(c2)OCCO3)coc2cc(O)cc(O)c12	tim23-1 inh 56, TIM10 inh 41 | TIM10 conf 36 | tim23-1 confirm 49
O=C(Nc1cccc(F)c1)c1ccccc1	tim23-1 inh 50.1, TIM10 inh 52.7 (no result: PfHsp90 set2) | TIM10 conf 47.5 | tim23-1 confirm 65.5
Brc1ccccc1-c1nnc(CSc2nncn2-c2ccccc2)o1	none
Cn1c(CSc2nc3ccc(Br)cc3[nH]2)nc2ccccc21	tim23-1 inh 61, TIM10 inh 41 | TIM10 conf inactive | tim23-1 confirm 57
Cc1nc(-c2ccc(S(=O)(=O)Nc3ccccc3C)cc2)co1	none
Oc1c(Br)cc(Br)cc1/C=N/NC(=S)N[C@H]1CC2C=CC1C2 (stereo partly specified)	tim23-1 inh 57, SKKanGAS inh 120, TIM10 inh 46 | TIM10 conf 48 | tim23-1 confirm 68
O=C(Nc1ccc(OC(F)(F)F)cc1)N1CCN(c2ccnc3cc(Cl)ccc23)CC1	tim23-1 inh 74.4, SKKanGAS inh 65.1, TIM10 inh 46.0 | TIM10 conf inactive | tim23-1 confirm 67.2
CN(C(=O)COC(=O)c1cc2ccccc2cc1O)c1ccccc1	tim23-1 inh 61.5, TIM10 inh 40.4 (no result: SKKanGAS inh) | TIM10 conf 46.6 | tim23-1 confirm 48.4
COc1ccc(C(=O)NN)cc1COc1ccc(Br)cc1	tim23-1 inh 61, TIM10 inh 47 | TIM10 conf 40 | tim23-1 confirm 43
O=C(CN(C(=O)CNS(=O)(=O)c1ccccc1)c1ccc2c(c1)OCCO2)NC1CCCCC1	none
Cc1cnc(NC(=O)Cc2ccc(S(=O)(=O)N3CCOCC3)s2)s1	none (no result: SKKanGAS inh)
Cc1ccc(C(=O)NC(=S)Nc2ccc(CN3CCOCC3)cc2)cc1	tim23-1 inh 52.4 | tim23-1 confirm inactive
